The values below come from ChEMBL document CHEMBL3988442, “University of Dundee, Small-Polar-MMV Screening Library” (2021).

Set-up in all cases: scale not given: direction of the effect not stated beside the values
Test [1] addresses Protein translocase subunit SecA (Escherichia coli (strain K12)) (UniProt P10408). The experiment in a line: Assay to Identify E. coli SecA ATPase Inhibitors. The format is functional. Particulars: 30 µM.
Test [2] deals with T1, Ubiquitin-activating enzyme e1, putative (Leishmania donovani (strain BPK282A1)) (UniProt E9BSI1).
T1 sequence (whole entry): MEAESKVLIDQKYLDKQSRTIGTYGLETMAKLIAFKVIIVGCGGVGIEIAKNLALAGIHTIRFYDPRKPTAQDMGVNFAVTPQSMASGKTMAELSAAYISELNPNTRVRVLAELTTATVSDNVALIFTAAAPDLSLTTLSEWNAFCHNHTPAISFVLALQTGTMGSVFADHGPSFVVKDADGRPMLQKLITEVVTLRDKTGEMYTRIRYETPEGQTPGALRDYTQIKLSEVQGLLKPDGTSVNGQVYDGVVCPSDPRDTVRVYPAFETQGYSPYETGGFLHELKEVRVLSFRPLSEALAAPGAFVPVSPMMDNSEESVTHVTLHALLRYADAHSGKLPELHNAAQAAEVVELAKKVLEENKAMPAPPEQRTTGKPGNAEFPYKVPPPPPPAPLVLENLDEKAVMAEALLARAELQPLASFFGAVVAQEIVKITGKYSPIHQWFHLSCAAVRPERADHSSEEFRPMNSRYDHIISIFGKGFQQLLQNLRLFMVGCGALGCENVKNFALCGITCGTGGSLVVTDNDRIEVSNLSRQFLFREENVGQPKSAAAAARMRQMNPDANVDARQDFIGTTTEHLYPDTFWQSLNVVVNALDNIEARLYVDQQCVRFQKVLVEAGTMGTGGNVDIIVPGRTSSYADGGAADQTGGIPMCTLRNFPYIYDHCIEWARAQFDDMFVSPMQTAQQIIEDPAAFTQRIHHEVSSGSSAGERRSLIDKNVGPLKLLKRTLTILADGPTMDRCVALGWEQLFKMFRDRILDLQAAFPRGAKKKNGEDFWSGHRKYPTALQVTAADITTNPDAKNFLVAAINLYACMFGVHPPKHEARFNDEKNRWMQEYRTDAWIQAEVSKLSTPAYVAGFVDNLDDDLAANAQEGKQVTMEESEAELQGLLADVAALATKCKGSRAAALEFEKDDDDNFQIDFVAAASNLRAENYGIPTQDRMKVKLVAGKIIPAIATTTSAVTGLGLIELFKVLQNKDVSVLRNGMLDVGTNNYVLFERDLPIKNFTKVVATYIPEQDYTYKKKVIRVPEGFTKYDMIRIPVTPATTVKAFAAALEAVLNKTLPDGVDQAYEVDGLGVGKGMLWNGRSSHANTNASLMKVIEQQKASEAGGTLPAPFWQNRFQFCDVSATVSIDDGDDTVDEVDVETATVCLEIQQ
Put plainly: Leishmania donovani Ubiquitin Activating Enzyme (LdE1). In kind it is functional. The note with it: 30 µM.

In test [3] the target is T2, Aspartate--tRNA(Asp/Asn) ligase (Mycobacterium tuberculosis (strain ATCC 25618 / H37Rv)) (UniProt P9WFW3). Also: in the data most compounds retested in dose-response had high values.
T2 sequence (whole entry): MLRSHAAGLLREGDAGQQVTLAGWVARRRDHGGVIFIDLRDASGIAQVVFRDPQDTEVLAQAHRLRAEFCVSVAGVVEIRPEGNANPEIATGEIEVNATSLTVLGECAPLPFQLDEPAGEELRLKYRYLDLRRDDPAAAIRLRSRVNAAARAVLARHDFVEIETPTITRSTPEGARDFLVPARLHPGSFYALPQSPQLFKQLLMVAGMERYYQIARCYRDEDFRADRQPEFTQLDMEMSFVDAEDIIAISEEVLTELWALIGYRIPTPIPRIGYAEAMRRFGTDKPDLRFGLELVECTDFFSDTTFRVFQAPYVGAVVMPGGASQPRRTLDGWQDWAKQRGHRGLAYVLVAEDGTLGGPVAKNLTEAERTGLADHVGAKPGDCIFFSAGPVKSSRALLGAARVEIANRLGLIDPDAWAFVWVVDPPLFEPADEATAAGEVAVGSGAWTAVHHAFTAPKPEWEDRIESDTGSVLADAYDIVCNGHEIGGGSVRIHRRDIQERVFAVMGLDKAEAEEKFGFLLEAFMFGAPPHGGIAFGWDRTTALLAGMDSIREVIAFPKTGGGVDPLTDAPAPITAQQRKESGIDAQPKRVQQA
Put plainly: Assay for Asp RNA synthetase-1 from Mycobacterium tuberculosis. In kind it is functional. Particulars: 30 µM.

Test [4] concerns the target AMP-activated protein kinase, AMPK (Homo sapiens) (UniProt P54646+O43741+P54619+Q9UGJ0+Q9Y478+Q13131+Q9UGI9). Put plainly: AMP-dependent Kinase enzyme assay. An in vitro enzyme assay that detects ADP turnover that is directly proportional to AMPK activity. This uses naive AMPK that is activated during the assay with MK-8722. In kind it is functional. The note with it: 30 µM.

The target in test [5] is Sialic acid-binding Ig-like lectin 9 (Homo sapiens) (UniProt Q9Y336). The experiment in a line: Hs-Siglec9 ALPHAscreen SOP 20170721. The note with it: 10 µM. On the technique in general: Alpha assays give light when donor and acceptor beads are brought close together.
Sequence of Sialic acid-binding Ig-like lectin 9 (Homo sapiens) (Q9Y336 whole entry): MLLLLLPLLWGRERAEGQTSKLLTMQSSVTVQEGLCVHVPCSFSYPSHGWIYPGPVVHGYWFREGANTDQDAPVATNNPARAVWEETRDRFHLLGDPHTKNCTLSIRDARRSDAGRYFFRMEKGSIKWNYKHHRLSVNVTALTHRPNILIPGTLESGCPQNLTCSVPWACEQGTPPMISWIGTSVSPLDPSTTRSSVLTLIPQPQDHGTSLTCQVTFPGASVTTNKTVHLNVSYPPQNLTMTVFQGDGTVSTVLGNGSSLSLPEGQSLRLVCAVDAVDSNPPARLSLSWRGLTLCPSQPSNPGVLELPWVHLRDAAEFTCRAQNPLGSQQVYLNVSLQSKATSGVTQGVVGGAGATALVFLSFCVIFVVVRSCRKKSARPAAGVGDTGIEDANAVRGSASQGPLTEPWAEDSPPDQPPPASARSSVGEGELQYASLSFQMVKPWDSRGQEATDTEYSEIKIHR
The test system of another test is Trypanosoma cruzi. Put plainly: Trypanosoma cruzi phosphomannomutase and mannose-1-phosphate guanylyltransferase assay. In kind it is functional. The note with it: 10 µM.
Test [6] deals with T3, Arginase-2, mitochondrial (Homo sapiens) (UniProt P78540).
T3 sequence (whole entry): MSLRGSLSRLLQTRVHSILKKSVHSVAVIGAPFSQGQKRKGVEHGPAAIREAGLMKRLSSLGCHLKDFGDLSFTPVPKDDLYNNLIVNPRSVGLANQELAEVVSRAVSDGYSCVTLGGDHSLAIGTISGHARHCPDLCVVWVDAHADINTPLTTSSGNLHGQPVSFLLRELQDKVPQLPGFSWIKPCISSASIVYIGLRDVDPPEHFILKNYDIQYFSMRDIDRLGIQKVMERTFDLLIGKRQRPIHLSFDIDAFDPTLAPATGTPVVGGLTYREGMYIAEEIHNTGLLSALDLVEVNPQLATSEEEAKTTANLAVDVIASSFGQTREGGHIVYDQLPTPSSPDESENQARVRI
The experiment in a line: in vitro enzyme assay to detect the production of urea directly proportional to the activity of Arginase II. Also: in the data most compounds retested in dose-response had high values. In kind it is functional. The note with it: 33.3 µM.

The target of test [7] is T4, Proteasome subunit beta (Trypanosoma cruzi) (UniProt O96673).
T4 sequence (whole entry): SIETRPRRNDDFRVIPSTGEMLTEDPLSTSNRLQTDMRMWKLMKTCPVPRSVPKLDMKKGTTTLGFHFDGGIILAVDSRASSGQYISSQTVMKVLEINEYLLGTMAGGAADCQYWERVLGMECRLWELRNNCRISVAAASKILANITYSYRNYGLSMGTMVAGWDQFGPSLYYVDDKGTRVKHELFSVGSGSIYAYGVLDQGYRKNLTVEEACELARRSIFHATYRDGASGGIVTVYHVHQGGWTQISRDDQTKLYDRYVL
Put plainly: Trypanosoma cruzi proteasome chymotrypsin-like activity (TcProtChymo) assay. Also: in the data most compounds retested in dose-response had high values. The note with it: 9.37 µM. In kind it is functional.

Another test is filed under the species Homo sapiens. The experiment in a line: To identify inhibition of the IFN signalling (Jak-Stat) pathway via expression of an eGFP reporter gene under the control of an IFN-stimulated response element (ISRE) containing MxA promoter. In kind it is functional. The note with it: 30 µM.
Test [8] has as its target Shiga toxin 2 (Escherichia coli O157:H7) (UniProt P09385+P09386). The experiment in a line: E. coli 0.157:H7 Shiga Toxin SOP - stx2 screening assay. In kind it is functional. Particulars: 30 µM.
In test [9] the target is T5, Tyrosyl-tRNA synthetase, putative (Trypanosoma cruzi (strain CL Brener)) (UniProt Q4DSP6).
T5 sequence (whole entry): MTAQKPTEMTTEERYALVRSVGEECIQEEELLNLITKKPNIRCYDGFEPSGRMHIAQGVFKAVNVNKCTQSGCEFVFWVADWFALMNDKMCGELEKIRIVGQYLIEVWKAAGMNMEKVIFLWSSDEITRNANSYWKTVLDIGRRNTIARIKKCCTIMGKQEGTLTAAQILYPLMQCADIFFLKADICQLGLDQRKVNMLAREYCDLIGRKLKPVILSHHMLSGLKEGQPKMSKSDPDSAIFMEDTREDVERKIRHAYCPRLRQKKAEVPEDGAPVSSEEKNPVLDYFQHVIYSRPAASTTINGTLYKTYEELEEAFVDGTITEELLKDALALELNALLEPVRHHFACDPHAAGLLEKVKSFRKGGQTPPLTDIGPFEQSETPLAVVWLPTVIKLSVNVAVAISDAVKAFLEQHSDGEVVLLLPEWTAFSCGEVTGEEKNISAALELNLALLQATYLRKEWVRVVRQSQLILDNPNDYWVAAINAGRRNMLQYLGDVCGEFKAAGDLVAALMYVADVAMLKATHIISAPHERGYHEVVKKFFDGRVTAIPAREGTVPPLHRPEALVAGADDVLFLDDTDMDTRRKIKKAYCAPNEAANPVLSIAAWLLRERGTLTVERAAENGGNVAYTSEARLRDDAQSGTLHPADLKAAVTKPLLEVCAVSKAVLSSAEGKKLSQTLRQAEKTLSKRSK
The experiment in a line: Trypanosoma cruzi tyrosyl tRNA synthetase (TcYRS) _High Tyrosine SOP. Also: in the data most compounds retested in dose-response had high values. The format is functional. The note with it: 30 µM.

Test [10] addresses T5, Tyrosyl-tRNA synthetase, putative (Trypanosoma cruzi (strain CL Brener)). Put plainly: Trypanosoma cruzi tyrosyl tRNA synthetase (TcYRS) SOP. In kind it is functional. The note with it: 30 µM.
Test [11] addresses Chromo domain-containing protein 1 (Saccharomyces cerevisiae (strain ATCC 204508 / S288c) (Baker's yeast)) (UniProt P32657). The experiment in a line: ScCHD-1 Enzyme Inhibition Assay. Also: in the data most compounds retested in dose-response had high values. The format is functional. The note with it: 30 µM.

For some of these results: Measured potencies and affinities stand elsewhere.

Sequence of Protein translocase subunit SecA (Escherichia coli (strain K12)) (P10408 whole entry): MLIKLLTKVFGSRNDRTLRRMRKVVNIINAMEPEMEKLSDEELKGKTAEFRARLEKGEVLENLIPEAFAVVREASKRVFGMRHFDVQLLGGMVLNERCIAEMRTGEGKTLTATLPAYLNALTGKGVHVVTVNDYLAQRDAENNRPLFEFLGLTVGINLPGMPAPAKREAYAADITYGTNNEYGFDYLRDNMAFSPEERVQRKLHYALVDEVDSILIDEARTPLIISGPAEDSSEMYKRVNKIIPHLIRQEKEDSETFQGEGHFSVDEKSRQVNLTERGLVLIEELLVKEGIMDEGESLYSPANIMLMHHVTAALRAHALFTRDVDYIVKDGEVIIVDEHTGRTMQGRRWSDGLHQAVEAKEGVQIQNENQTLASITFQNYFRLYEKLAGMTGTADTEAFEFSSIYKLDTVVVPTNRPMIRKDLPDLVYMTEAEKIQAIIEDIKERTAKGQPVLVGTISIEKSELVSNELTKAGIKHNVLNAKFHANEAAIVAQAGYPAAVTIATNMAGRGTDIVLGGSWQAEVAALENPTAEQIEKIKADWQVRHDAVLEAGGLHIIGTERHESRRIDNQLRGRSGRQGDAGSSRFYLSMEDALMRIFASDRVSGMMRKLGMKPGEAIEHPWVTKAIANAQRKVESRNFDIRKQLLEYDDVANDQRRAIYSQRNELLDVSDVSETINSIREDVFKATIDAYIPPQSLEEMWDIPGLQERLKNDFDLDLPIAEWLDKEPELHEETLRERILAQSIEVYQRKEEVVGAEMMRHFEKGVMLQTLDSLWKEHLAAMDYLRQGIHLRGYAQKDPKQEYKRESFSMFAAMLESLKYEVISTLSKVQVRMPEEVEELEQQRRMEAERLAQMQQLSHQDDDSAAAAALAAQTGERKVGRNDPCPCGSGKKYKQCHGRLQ
Sequence of Chromo domain-containing protein 1 (Saccharomyces cerevisiae (strain ATCC 204508 / S288c) (Baker's yeast)) (P32657 whole entry, the tested form may be a part): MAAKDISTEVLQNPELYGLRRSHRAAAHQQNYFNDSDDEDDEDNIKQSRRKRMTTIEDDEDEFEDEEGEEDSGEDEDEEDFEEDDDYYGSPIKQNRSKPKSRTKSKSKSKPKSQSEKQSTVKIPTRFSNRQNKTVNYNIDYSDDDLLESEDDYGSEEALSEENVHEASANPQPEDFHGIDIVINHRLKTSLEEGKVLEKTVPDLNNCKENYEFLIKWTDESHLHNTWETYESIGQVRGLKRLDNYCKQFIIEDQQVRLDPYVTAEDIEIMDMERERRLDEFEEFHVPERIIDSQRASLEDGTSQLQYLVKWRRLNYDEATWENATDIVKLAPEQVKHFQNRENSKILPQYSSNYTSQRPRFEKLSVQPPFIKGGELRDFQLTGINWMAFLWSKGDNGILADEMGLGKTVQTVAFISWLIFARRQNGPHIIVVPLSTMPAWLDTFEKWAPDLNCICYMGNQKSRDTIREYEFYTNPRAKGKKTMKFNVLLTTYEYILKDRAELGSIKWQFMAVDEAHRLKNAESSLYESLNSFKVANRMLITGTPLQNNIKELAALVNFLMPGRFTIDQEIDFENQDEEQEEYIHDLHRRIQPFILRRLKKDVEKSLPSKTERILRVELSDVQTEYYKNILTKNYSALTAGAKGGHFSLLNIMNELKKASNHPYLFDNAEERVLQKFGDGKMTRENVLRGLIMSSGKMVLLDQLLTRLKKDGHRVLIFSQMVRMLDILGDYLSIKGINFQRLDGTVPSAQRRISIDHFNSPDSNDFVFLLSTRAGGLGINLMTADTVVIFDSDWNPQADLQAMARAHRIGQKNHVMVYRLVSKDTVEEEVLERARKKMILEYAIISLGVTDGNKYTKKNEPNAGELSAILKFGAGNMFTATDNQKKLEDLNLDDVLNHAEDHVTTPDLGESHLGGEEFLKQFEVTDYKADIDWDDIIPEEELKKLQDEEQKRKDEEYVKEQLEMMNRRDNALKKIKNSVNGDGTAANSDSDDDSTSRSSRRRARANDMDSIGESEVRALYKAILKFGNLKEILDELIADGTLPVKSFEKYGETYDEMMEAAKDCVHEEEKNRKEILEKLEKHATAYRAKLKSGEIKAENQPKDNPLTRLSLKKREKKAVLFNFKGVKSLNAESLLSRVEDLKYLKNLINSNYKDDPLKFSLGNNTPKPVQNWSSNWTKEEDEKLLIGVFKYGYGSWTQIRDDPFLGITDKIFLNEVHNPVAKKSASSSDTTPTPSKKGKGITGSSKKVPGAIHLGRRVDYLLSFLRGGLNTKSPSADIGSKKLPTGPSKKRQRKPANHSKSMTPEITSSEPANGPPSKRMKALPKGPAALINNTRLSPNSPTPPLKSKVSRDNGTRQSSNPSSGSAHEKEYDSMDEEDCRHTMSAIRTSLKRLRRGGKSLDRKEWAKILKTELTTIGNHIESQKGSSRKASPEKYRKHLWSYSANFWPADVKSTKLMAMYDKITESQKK

With `Cc1cc(CC(=O)N2CCN(CC3CC3)[C@@H]3CS(=O)(=O)C[C@@H]32)ccc1F`, the Percent Effect in test [1] was -1.82%; in test [2], 6.94%; in [3], 3.29%; in test [4] it was 35.7%; in test [5] it was -0.65%; in the test with Trypanosoma cruzi, 0.0972%. Also, the Percent Effect in test [6] is 3.53%; in test [7], 7.02%; in the test filed under Homo sapiens it was -1.41%; in [8] it was 1.5%; in [9], 7.37%; in [10], -15.4%. For the same compound, the Percent Effect in test [11] is -3.03%.
Take `CC(C)CN1CCC2(CC1)C(=O)Nc1ccc(C(=O)N(C)C)cc12`: the Percent Effect was -4.79% in [1]; 5.41% in test [2]; -0.578% in test [3]; -2.95% in test [4]; -1.19% in test [5]; -3.81% in the test with Trypanosoma cruzi. Further, the Percent Effect in test [6] turned out to be 0.248%; in [7], 8.67%; in the test listed under Homo sapiens, 7.43%; in test [8], 5.38%; in test [9], 4.3%; in test [10], 8.64%. In test [11], the Percent Effect is -2.28%.
On to `Fc1cnc(N2CCO[C@H]3CN(CC4CCCC4)C[C@H]32)nc1`, for which the Percent Effect in test [1] was -2.09%; in test [2] it was 21.3%; in test [3], -4.57%; in test [4] it was -6.38%; in test [5], -0.399%; in the test on Trypanosoma cruzi it was 3.48%. For the same compound, the Percent Effect is -60% in test [6]; 3.93% in test [7]; -7.5% in the test filed under Homo sapiens; -12.1% in test [8]; 3.12% in test [9]; 2.5% in test [10]. Besides, the Percent Effect in [11] was -13.4%.
Regarding `Cc1oc(-c2ccco2)nc1CC(=O)N1CCN(CC(C)(C)O)CC1`, the Percent Effect in test [1] is -3.06%; in test [2] it was 5.2%; in [3] it was 0.144%; in test [4], -3.3%; in test [5], 5.79%; with Trypanosoma cruzi, -0.294%. For the same compound, the Percent Effect in test [6] was determined as 5.68%; in [7], 8%; in the test listed under Homo sapiens it was 22.9%; in test [8], 30.6%; in [9], 2.86%; in test [10] it was 9.41%. Besides, in test [11], the Percent Effect was -21.6%.
